Where a name gives a salt, the structure may show the parent alone. ± gives the standard deviation of the averaged measurements. In all, about 1,700 compounds were measured (“cell number in HSV-1-infected wells relative to infected DMSO wells (H2B-RFP signal)”: median about 100, highest 2% from about 140 on). Many of the other results were omitted from the sample, so the highest values are more common in it than they were.
The molecules below were run on A549 infected with HSV-1 (assay: cell number in HSV-1-infected wells relative to infected DMSO wells (H2B-RFP signal); higher = more surviving cells (uninfected or antiviral-protected wells give about 200%; low = toxicity)). Settings: 10 µM; 48 h; MOI: 0.1.
Procedure: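 Selleck FDA-approved library (L1300) screened in duplicate at 10 µM on A549 H2B-mRuby cells in 384-well plates, infected with HSV-1 strain 17 YFP-ICP4 at MOI 0.1 one hour before drug addition. Imaged after 2 days at 37°C. Cell growth (H2B-RFP) and infection (ICP4-YFP) are expressed as % of DMSO-treated wells. Hits: growth >90% and infection <20% of DMSO.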

| SMILES | cell number in HSV-1-infected wells [%] |
| --- | --- |
| Nc1cc(C(Cl)=C(Cl)Cl)c(S(N)(=O)=O)cc1S(N)(=O)=O [Clorsulon] | 114 ± 7.9 |
| CCc1c(C)[nH]c2c1C(=O)C(CN1CCOCC1)CC2 (centres undefined) [Molindone hydrochloride] | 93 ± 20 |
| CO/N=C(\C(=O)N[C@@H]1C(=O)N2C(C(=O)O)=CCS[C@H]12)c1csc(N)n1 [Ceftizoxime] | 136 ± 15 |
| COc1ccccc1OCC(O)COC(N)=O (centres undefined) [Methocarbamol] | 115 ± 1.9 |
| Cl.NCCCC[C@H](N)C(=O)O [L-Lysine hydrochloride] | 123.8 ± 0.98 |
| CC(=O)O[C@]1(C(C)=O)CC[C@H]2[C@@H]3C=C(Cl)C4=CC(=O)[C@@H]5C[C@@H]5[C@]4(C)[C@H]3CC[C@@]21C [Cyproterone Acetate] | 118 ± 11 |
| CC(=O)O[C@]1(C(C)=O)CC[C@H]2[C@@H]3C=C(Cl)C4=CC(=O)CC[C@]4(C)[C@H]3CC[C@@]21C [Chlormadinone acetate] | 148 ± 5.6 |
| CC(=O)O[C@]1(C(C)=O)CC[C@H]2[C@@H]3C=C(C)C4=CC(=O)CC[C@]4(C)[C@H]3CC[C@@]21C [Megestrol Acetate] | 112 ± 9.4 |
| CN1CCN(c2ccc(C(=O)Nc3n[nH]c4ccc(Cc5cc(F)cc(F)c5)cc34)c(NC3CCOCC3)c2)CC1 [Entrectinib (RXDX-101)] | 18 ± 8.2 |
| CCC/N=C1\S/C(=C\c2ccc(OC[C@H](O)CO)c(Cl)c2)C(=O)N1c1ccccc1C [Ponesimod] | 17.2 ± 12 |
| CC(OC(=O)OC1CCCCC1)OC(=O)C1=C(CSc2nnnn2CCN(C)C)CS[C@@H]2[C@H](NC(=O)Cc3csc(N)n3)C(=O)N12 (some centres undefined) [Cefotiam Hexetil Hydrochloride] | 76.7 ± 3.4 |
| CC(C)(CO)[C@@H](O)C(=O)NCCCO [D panthenol] | 121 ± 46 |
| COc1c(N2C[C@@H]3CCCN[C@@H]3C2)c(F)cc2c(=O)c(C(=O)O)cn(C3CC3)c12 [Moxifloxacin] | 145 ± 32 |
| COc1c(N2C[C@@H]3CCCN[C@@H]3C2)c(F)cc2c(=O)c(C(=O)O)cn(C3CC3)c12 [Moxifloxacin HCl] | 87.9 ± 22 |
| CNC1CCCN(c2c(F)cc3c(=O)c(C(=O)O)cn(C4CC4)c3c2OC)C1 (centres undefined) [Balofloxacin] | 117 ± 1.2 |
| COc1c(N2CCNC(C)C2)c(F)cc2c(=O)c(C(=O)O)cn(C3CC3)c12 (centres undefined) [Gatifloxacin] | 108 ± 17 |
| CCCN1CCCC[C@H]1C(=O)Nc1c(C)cccc1C [Ropivacaine] | 115 ± 7.2 |
| CCCN1CCCC[C@H]1C(=O)Nc1c(C)cccc1C [Ropivacaine HCl] | 87.6 ± 6.9 |
| [Cl][Mn][Cl] [Manganese chloride] | 109 ± 4.5 |
| CCOc1ccc(Cc2cc([C@@H]3O[C@H](SC)[C@@H](O)[C@H](O)[C@H]3O)ccc2Cl)cc1 [Sotagliflozin (LX4211)] | 61.71 ± 0.063 |
| COc1cc2c(cc1OC)[C@H]1C[C@@H](OC(=O)[C@@H](N)C(C)C)[C@H](CC(C)C)CN1CC2 [Valbenazine tosylate] | 134 ± 41 |
| O=C(O)c1cn(C2CC2)c2cc(N3CCNCC3)c(F)cc2c1=O [Ciprofloxacin hydrochloride hydrate] | 139 ± 2.3 |

| SMILES | cell number in HSV-1-infected wells [%] |
| --- | --- |
| CN1C[C@@H]2C[C@H]1CN2c1cc2c(cc1F)c(=O)c(C(=O)O)cn2C1CC1 [Danofloxacin Mesylate] | 110.8 ± 1.1 |
| CN1CCN(c2cc3c(cc2F)c(=O)c(C(=O)O)cn3-c2ccc(F)cc2)CC1 [Difloxacin HCl] | 129 ± 16 |
| O=C(O)c1cn(-c2ccc(F)cc2)c2cc(N3CCNCC3)c(F)cc2c1=O [Sarafloxacin HCl] | 151 ± 7.2 |
| CCn1cc(C(=O)O)c(=O)c2cc(F)c(N3CCNCC3)cc21 [Norfloxacin] | 97.4 ± 27 |
| CCN1CCN(c2cc3c(cc2F)c(=O)c(C(=O)O)cn3C2CC2)CC1 [Enrofloxacin] | 147 ± 8.9 |
| NC(=O)c1cccc2cn(-c3ccc([C@@H]4CCCNC4)cc3)nc12 [Niraparib (MK-4827)] | 71.2 ± 3.2 |
| NC(=O)c1cccc2cn(-c3ccc([C@@H]4CCCNC4)cc3)nc12 [Niraparib (MK-4827) tosylate] | 71.7 ± 13 |
| C[C@H](CCC(=O)O)[C@H]1CC[C@H]2[C@@H]3CC[C@@H]4C[C@H](O)CC[C@]4(C)[C@H]3C[C@H](O)[C@]12C [Deoxycholic acid] | 109 ± 44 |
| COCC[n+]1c2c(n(Cc3cnccn3)c1C)C(=O)c1ccccc1C2=O [YM155 (Sepantronium Bromide)] | 9.16 ± 6 |
| CCN1CC(CCN2CCOCC2)C(c2ccccc2)(c2ccccc2)C1=O (centres undefined) [Doxapram HCl] | 91.29 ± 0.3 |
| CCN1CC(CCN2CCOCC2)C(c2ccccc2)(c2ccccc2)C1=O (centres undefined) [Doxapram] | 96.5 ± 8.2 |
| CC(C)N(CCCCOCC(=O)NS(C)(=O)=O)c1cnc(-c2ccccc2)c(-c2ccccc2)n1 [Selexipag] | 80.8 ± 1.5 |
| CN(C/C=C/C#CC(C)(C)C)Cc1cccc2ccccc12 [Terbinafine HCl] | 101 ± 9 |
| CN(C/C=C/C#CC(C)(C)C)Cc1cccc2ccccc12 [Terbinafine] | 99.9 ± 40 |
| OC[C@H]1O[C@H](O[C@H]2[C@H](O)[C@@H](O)C(O)O[C@@H]2CO)[C@H](O)[C@@H](O)[C@@H]1O (mixture of isomers) [Maltose] | 117 ± 4.3 |
| Cc1c(-c2cnccn2)ssc1=S [Oltipraz] | 100 ± 4 |
| C[C@@H](c1nc(-c2ccc(C#N)cc2)cs1)[C@](O)(Cn1cncn1)c1cc(F)ccc1F [Isavuconazole] | 99.7 ± 21 |
| CC(C)OC(=O)[C@H](C)N[P@](=O)(CO[C@H](C)Cn1cnc2c(N)ncnc21)Oc1ccccc1 [Tenofovir Alafenamide (GS-7340)] | 189.3 ± 1.6 |
| CC(C)(C)C(=O)OCOP(=O)(COCCn1cnc2c(N)ncnc21)OCOC(=O)C(C)(C)C [Adefovir Dipivoxil] | 64.6 ± 8.8 |
| C[C@H](Cn1cnc2c(N)ncnc21)OCP(=O)(O)O [Tenofovir] | 79.9 ± 13 |
| CC(C)OC(=O)[C@H](C)N[P@](=O)(OC[C@H]1O[C@@H](n2ccc(=O)[nH]c2=O)[C@](C)(F)[C@@H]1O)Oc1ccccc1 [Sofosbuvir (PSI-7977, GS-7977)] | 73.7 ± 21 |
| CC(C)OC(=O)OCOP(=O)(CO[C@H](C)Cn1cnc2c(N)ncnc21)OCOC(=O)OC(C)C [Tenofovir Disoproxil Fumarate] | 147.7 ± 0.7 |

— the supplement of paper PMC11537057
